Results on 25 compounds are retold here after PubChem BioAssay (NCATS).

Inconclusive results are not listed. The source made the active and inactive calls. Calls follow the shape of the dose curve; as a rule, active = well fitted inhibition curve with a large enough effect; inconclusive = small, poorly fitted or top-dose-only effect; inactive = flat fitted curve, though single readings scatter.
% is scaled to controls: 0 for no effect and ±100 for the full control effect; potency is read from the fitted curve at half-maximal effect.

This experiment has as its system NIH3T3. In words: Cytotoxic Profiling of Annotated Libraries Using Quantitative High-Throughput Screening (AID 1296008). Also: nearly all actives have a fitted effect of over 60% in size. The conditions noted are these: Five cell lines viability, CellTiter-Glo ATP luminescence, 48-72 h; max response: hits give low values. The gist of the method:
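Cells exposed to compounds for 48 or 72 hr at 37 degrees Celsius. Viability read as ATP-coupled luminescence with CellTiter-Glo after 10 min at room temperature.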
(In general: ATP-based viability assays read luminescence as a measure of living cells.)
`C/C(=C/C=C\C=C\Cc1cnco1)[C@@H](O)C(C)(C)C(N)=O`: the max response was -15.3% (inactive).
For the compound `CCC(C)CNCC(=O)N1CCC2SC=CC2C1COc1cccc(C)c1` (stereo not given), the max response was -20.9% (inactive).
Turning to `CNC(=O)c1cc(Oc2ccc(NC(=O)c3cccc(C(F)(F)F)c3)cc2)ccn1`, the max response was -24.9% (inactive).
Consider `CC(F)(F)CN1CCOc2c(nn(-c3ccccc3Cl)c2-c2ccc(Cl)cc2)C1=O`, for which the max response is -14.8% (inactive).
In the case of `COc1cc(CN(CCN)C(=O)c2cccs2)ccc1OCc1ccccc1`, the max response is -11.2% (inactive).
In the case of `CO[C@H]1[C@@H](O)[C@H](O[C@H]2CC[C@@]3(C)C(CCC4C3CC[C@]35COC6(COC(=O)C6)C3CCC45O)C2)O[C@@H](C)[C@@H]1OC1OC(CO)C(OC2OC(CO)C(O)C(O)C2O)C(O)C1O` (stereo not given in full), the compound was classed as inactive.
`O=C1c2ccc(Nc3ccc(F)cc3F)cc2CCc2ccc(OCC(O)CO)cc21` (stereo not given): the max response is -2.95% (inactive).
On to `O=S(=O)(c1ccccc1)N(CC(F)(F)F)c1ccc(C(O)(C(F)(F)F)C(F)(F)F)cc1`, for which the max response was 0.0289% (inactive).
Still for that read-out and setting: the figure for `CCC(C)CNCC(=O)N1CCc2sccc2C1COc1cccc(C)c1` (stereo not given) is -25.4% (inactive); for `COc1cc(C(C)C)c(Oc2cnc(N)nc2N)cc1I` it is -1.33% (inactive); for `Cc1cc(C)cc(-c2cnc3cc(Cl)c(-c4cccc(O)c4)cc3c2OCCCN)c1` it is -0.922% (inactive).
For `C=CC(C)(O)CC/C=C(\C)C(=O)OC1C(O)C(CO)OC(OC(=O)C23CCC(C)(C)CC2C2=CCC4C5(C)CCC(OC6OC(COC7OCC(OC(C)=O)C(O)C7OC7OC(COC(C)=O)C(O)C(O)C7OC(C)=O)C(O)C(O)C6OC6OCC(O)C(O)C6O)C(C)(C)C5CCC4(C)C2(C)C(O)C3O)C1OC1OCC(OC2OCC(O)C(OC3OCC(O)C(O)C3O)C2O)C(O)C1O` (stereo not given), the max response was -5.37% (inactive).
Take `CCc1cccc(CC)c1-n1c(C=C(C)C)c(C(=O)N2CCNCC2)cc(-c2nc(-c3ccc(C(F)(F)F)cc3)cs2)c1=O`: the max response was -4.22% (inactive).
Regarding `Cc1nc(Nc2ccc(F)cc2)nc(N2CCc3ccccc3C2C)c1C` (stereo not given), the max response was -20.5% (inactive).
With `CCCn1ncc(CN2CCCC(C(=O)c3cccc(OC(C)C)c3)C2)c1C` (stereo not given), the max response is -15.4% (inactive).
Turning to `Cc1ccc(N2CCN(CCC3NC(=O)c4ccccc43)CC2)cc1C` (stereo not given), the max response is 0.934% (inactive).
`COc1ccc(S(=O)(=O)Nc2c(C)cc(C)cc2C)cc1`: the max response was 0.769% (inactive).
Regarding `O=C(NS(=O)(=O)c1ccc(Br)s1)c1ccc(Cl)cc1Cl`, the max response is -6.08% (inactive).
Turning to `CC1(C)CC[C@]2(C(=O)O)CC[C@]3(C)C(=CCC4[C@@]5(C)C[C@@H](O)[C@H](O)[C@@](C)(CO)C5CC[C@]43C)[C@@H]2[C@@H]1O` (stereo not given in full), the max response was 4.68% (inactive).
`COc1cc2c(cc1-c1c(C)noc1C)ncc1[nH]c(=O)n(C(C)c3ccccn3)c12` (stereo not given): the Potency is 7.31 µM (active).
Consider `CC1(C)CCC(C)(C)c2cc(C#Cc3ccc(C(=O)O)cc3)ccc21`, for which the result was inactive.
Turning to `Cc1nc2c(C(F)(F)F)cccc2nc1-c1ccc(-c2cccc(S(C)(=O)=O)c2)cc1`, the max response was -12.4% (inactive).
With `CC(C)C[C@@H](C(=O)N[C@@H](Cc1ccc(OCc2ccccc2)cc1)C(=O)NC(C)(C)C)N(C)Cc1ccc(C(C)(C)C)cc1`, the max response is -5.54% (inactive).
Take `CC1=C(C(=O)OC2CCCCC2)C(c2ccc([N+](=O)[O-])cc2)C2=C(CC(C)(C)CC2=O)N1` (stereo not given): the max response was -3.56% (inactive).
With `C[C@@H]1O[C@@H](O[C@H]2[C@H](OC(=O)[C@]34CCC(C)(C)C[C@H]3C3=CCC5[C@@]6(C)C[C@H](O)[C@H](O[C@@H]7O[C@H](C(=O)O)[C@@H](O)[C@H](O)[C@H]7O)[C@@](C)(CO)C6[C@H](O)C[C@@]5(C)[C@]3(C)C[C@H]4O)O[C@@H](CO)[C@@H]2O)[C@H](O)[C@H](O)[C@H]1O[C@@H]1OC[C@@H](O)[C@H](O[C@H]2OC[C@](O)(CO)[C@H]2O)[C@H]1O` (stereo not given in full), the max response was -0.318% (inactive).
